HEK293 tox: HEK 293 cell cytotoxicity. HEK 293 viability, ATP luminescence (CellTiter-Glo), 48-72 h. Potency, µM (series often up to 115 µM), hits mostly inhibitors. actives 6.6% (n = 94,000); further: nearly all actives have a fitted effect of over 60% in size
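Cytotoxicity was scored by loss of ATP-coupled luminescence (CellTiter-Glo) in HEK 293 cells. Compound treatment ran 48 or 72 hr at 37 degree Celsius, 5% CO2, 95% humidity.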
hNpr1 antagonist: antagonists of human natriuretic peptide receptor Npr1. Potency, µM (doses to about 46.3 µM), most hits filed as inhibitors. HEK293 hNpr1 GloSensor cGMP, ANP-stimulated luminescence. P16066. actives 1.6% (n = 76,000); calls by dose curve; further: nearly all actives have a fitted effect of over 60% in size
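HEK293 cells stably expressing human Npr1 and cGMP GloSensor pGS-40F, loaded 2 h with 2% GloSensor reagent, given compound 30 min at room temperature. Luminescence read before and 20 min after 0.1 nM hNppA.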
GPT2 inhibitor: inhibitors of human GPT2 alanine aminotransferase | Q8TD30 | Recombinant GPT2, coupled pyruvate oxidase/HRP Amplex Red fluorescence | Potency, µM (titrated, usually from 57.7 µM), most hits filed as inhibitors | actives 0.25% (n = 100,000); further: nearly all actives have a fitted effect of over 60% in size
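Recombinant GPT2 (10ng/uL) with 250uM a-KG and 2mM L-alanine, 30 min at room temperature, in HEPES pH 7.5 buffer. Pyruvate detected by pyruvate oxidase/HRP/Amplex Red fluorescence after 30 min in the dark; AOA (50uM) as positive control.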
FLuc inh: inhibitors of firefly (Photinus pyralis) luciferase. actives 2.5% (n = 76,000). P08659. Potency, µM (series often up to 115 µM), hits mostly inhibitors. purified P. pyralis luciferase, luminescence, biochemical; further: nearly all actives have a fitted effect of over 65% in size
Target sequence (P08659 whole entry, looked up): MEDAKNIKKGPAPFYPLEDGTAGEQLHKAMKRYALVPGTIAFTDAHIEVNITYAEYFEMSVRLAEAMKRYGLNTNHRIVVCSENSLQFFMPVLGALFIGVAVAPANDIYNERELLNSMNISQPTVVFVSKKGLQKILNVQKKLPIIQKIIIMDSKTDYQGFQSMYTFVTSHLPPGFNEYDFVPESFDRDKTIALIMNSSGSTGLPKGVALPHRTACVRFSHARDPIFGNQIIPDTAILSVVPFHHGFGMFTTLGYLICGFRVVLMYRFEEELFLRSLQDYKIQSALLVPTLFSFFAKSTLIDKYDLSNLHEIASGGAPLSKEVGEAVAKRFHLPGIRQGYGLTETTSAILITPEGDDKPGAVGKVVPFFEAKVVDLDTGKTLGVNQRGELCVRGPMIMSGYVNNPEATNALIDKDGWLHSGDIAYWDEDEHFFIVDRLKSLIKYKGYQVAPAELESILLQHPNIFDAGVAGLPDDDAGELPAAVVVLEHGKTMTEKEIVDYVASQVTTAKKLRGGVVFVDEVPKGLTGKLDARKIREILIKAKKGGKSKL
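Inhibitors were tested against purified firefly luciferase in a biochemical, low-substrate format (both substrates at 10uM) and luminescence measured with a CCD imager.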
NIH3T3 tox: NIH 3T3 cell cytotoxicity. NIH 3T3 viability, CellTiter-Glo ATP luminescence, 48-72 h. Potency, µM (highest dose often 96.7 µM), actives largely listed as inhibitors. actives 4.3% (n = 94,000). AID 1345082; further: nearly all actives have a fitted effect of over 55% in size
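Mouse fibroblast NIH 3T3 cells, 400 per well, received compound via pintool and were incubated for 48 or 72 hr prior to CellTiter-Glo ATP luminescence measurement.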
Numbers stand for hits; – = inactive; ? = inconclusive; · = not tested or not shown. Rows were chosen to be rich in hits. Some 10% of all compounds tested hit in one or more screens of this group. Unless noted, the call rests on the fitted dose curve; in most records, active means well fitted curve in the direction sought with a large enough effect; inconclusive means small, poorly fitted or top-dose-only effect, or another doubt; inactive means no such curve, though single readings can be large; an effect the other way counts as inactive or inconclusive.

SMILES | HEK293 tox | hNpr1 antagonist | GPT2 inhibitor | FLuc inh | NIH3T3 tox
CC(C)C[C@@H]1N[C@H](C(=O)NCc2ccccn2)Cc2c[nH]c3cccc1c23 | 28µM | – | – | – | ?
CCOC(=O)CN1C(=O)CCN(C(=O)c2ccccc2OCC)CC(OC)c2ccccc21 (stereo not given) | – | · | – | · | ?
CC(C)C[C@@H]1N[C@H](C(=O)NCc2ccco2)Cc2cn(Cc3nccn3C)c3cccc1c23 | 32µM | – | – | – | ?
CCOc1nccn2c(-c3ccc(CN4CCN(C(C)=O)CC4)cc3)cnc12 | – | – | – | ? | ?
COc1cccc([S+](=O)([O-])N2CCC(N3C(=O)c4c(c(C)nn4-c4ccccc4)C3C)CC2)c1 (stereo not given) | – | · | · | · | –
Cc1noc([C@@H]2Cc3nc[nH]c3CN2C(=O)Nc2ccccc2)n1 | – | – | – | – | –
Cc1cc(C)c2[nH]c(C(=O)N3CCCC3c3nc4ccccc4[nH]3)c(C)c2c1 (stereo not given) | ? | – | – | – | ?
O=C(Cc1cccc(Cl)c1)N1CCN(C(=O)c2nc3cccnc3n(Cc3ccccc3)c2=O)CC1 | ? | · | – | · | ?
Cn1cccc1C(=O)N1CCC(c2nc(-c3cccn3C)no2)CC1 | ? | · | – | · | ?
C[C@@H]1CN(c2ccc3nnc(-c4ccccn4)n3n2)C[C@H](C)O1 | ? | – | – | – | 79.4µM
Cc1cc(Cl)ccc1-c1ccccc1CN | ? | · | – | · | 22µM
CCOc1ccccc1NC(=O)N1CCCN(S(=O)(=O)c2ccccc2)CCC(=O)NCC1 | – | – | – | – | –
CS(=O)(=O)c1ccc(CNC[C@H]2COCc3nc4cc(F)ccc4n32)cc1 | ? | – | – | – | ?
O=C(c1cnccn1)N1CCC(Oc2ccccc2-c2nc(-c3ccccc3)no2)C1 (stereo not given) | ? | – | – | ? | ?
CCCc1noc(-c2cn(C3CCN(C(=O)c4ccc(F)c(F)c4)CC3)nn2)n1 | ? | – | – | – | 13µM
O=C(c1ccc(-c2ccco2)cc1)N1CCOc2ccc(CN3CCN(c4ccccn4)CC3)cc2C1 | – | – | – | – | –
COc1ncccc1CNC[C@H]1Cn2cc(-c3ccc4c(c3)OCCCO4)nc2CO1 | 89.1µM | – | – | 50.1µM | ?
COCC1CN(C)CC12CCN(C(=O)CCc1cccc(OC)c1)CC2 (stereo not given) | – | – | – | – | –
Cc1ccc(C(=O)N2CCCC3(COc4ccccc4C(=O)N3)C2)cc1 (stereo not given) | 63µM | – | – | – | ?
COc1ccc(Nc2cc(-c3ccccc3OC)nc3c(C)noc23)cc1OC | ? | – | – | – | 20µM
Cn1c2c(c3cc(F)ccc31)CN(C(=O)Nc1ccc(Cl)cc1)CC2 | ? | – | ? | 25µM | 28µM
COc1cccc([S+](=O)([O-])N2CCN(C(=O)c3nc4cccnc4n(-c4ccccc4OC)c3=O)CC2)c1 | – | · | – | · | –
CCCCn1c(=O)c(C(=O)NC)nc2cccnc21 | – | · | – | · | –
COC(=O)c1ccccc1NC(=O)N1CCC[C@@H](O)[C@H](NC(=O)c2ccc(OCc3c(C)noc3C)cc2)C1 | ? | – | – | – | 39.8µM
COc1cccc(CNC(=O)c2c[nH]c3ncccc23)c1 | – | – | – | 40µM | ?
SMILES | HEK293 tox | hNpr1 antagonist | GPT2 inhibitor | FLuc inh | NIH3T3 tox
Cc1ccc(NC(=O)c2ccc3c(c2)N(C)C2CCCCN2C3=O)cc1C (stereo not given) | ? | – | – | 40µM | ?
O=C(NCC(F)(F)F)c1cc(-c2cc(Cl)cc(Cl)c2)c2cccn2n1 | 40µM | · | – | · | ?
O=C(Cn1cccc1-c1nc(-c2ccc3c(c2)OCO3)no1)Nc1ccc(Cl)cc1 | – | – | – | – | –
CN(C)CC1(O)CCC2(CCN(C(=O)c3[nH]nc4c3CCc3ccccc3-4)CC2)CC1 | – | – | – | – | –
COc1cccc(-c2ccc(C(=O)N3CCC(C(=O)N4CCC(Cc5ccccc5)CC4)CC3)cc2)c1 | ? | · | – | · | ?
O=C(NCCCc1ccccc1)c1n[nH]c2c1CN(C(=O)c1ccccc1F)CC2 | ? | – | – | – | 35µM
COc1ccc(Cl)cc1C(=O)N1CCCN(c2cc(-c3ccc(Br)cc3)[nH]n2)CC1 | 35µM | ? | ? | – | 32µM
Cc1ccc(-c2cn3c(n2)CO[C@@H](CNC(=O)C2CCCC2)C3)cc1 | ? | – | – | – | –
O=C(NCc1nnc2cc(-c3nc(C4CC4)no3)ccn12)c1c(F)cccc1F | 35.5µM | – | – | – | ?
Cc1noc(C)c1-c1cc2cc(C(C)C)oc2c(NC2CCOCC2)n1 | 100µM | – | – | – | ?
NC(=O)c1cccc(CN2CCC3(CC2)Cc2ccccc2N(C(=O)c2ccc(Cl)cc2)C3)c1 | 40µM | · | – | · | ?
CCC(C)(C)C(=O)N1CCC2(CC1)CC(N(Cc1ccc(F)cc1)C1CC1)CCO2 (stereo not given) | 45µM | – | – | – | ?
O=C(Nc1cccc(Cl)c1)C1CCCN(Cc2cccc(-c3cccs3)c2)C1 (stereo not given) | 39.8µM | · | · | · | ?
O=C(NCCN[S+](=O)([O-])c1cccc(C(F)(F)F)c1)c1cccc(-c2ccsc2)c1 | ? | · | – | · | 40µM
CN(C)[S+](=O)([O-])c1ccc2c(c1)OCCN(Cc1ccccc1Cl)C2 | ? | – | – | – | 56.2µM
Cc1nc(C2(C)CCN(C(=O)c3cc(C)n(Cc4ccc(F)cc4)c3C)CC2)no1 | ? | · | – | · | ?
CC(C)C[C@@H]1N[C@H](C(=O)NCc2ccccc2)Cc2cn(Cc3cccnc3)c3cccc1c23 | 25µM | – | – | – | ?
CCN1CCN(c2ccc(-c3nc(CCCc4ccccc4)no3)cn2)CC1 | ? | – | – | ? | ?
Cc1cccc(NC(=O)Cn2c(-c3cccc(Cl)c3)nc(C)c(CCO)c2=O)c1C | ? | – | – | – | –
CC(=O)Nc1nc2c(Oc3cc(-c4ccc(C(F)(F)F)cc4)ncn3)cccc2s1 | · | · | – | · | ·
COc1ccc2[nH]c(C[C@@H]3C[C@@H](C(C)C)[C@H](CNC(=O)c4cnccn4)C=C3C)nc2n1 | 63.1µM | – | – | – | 100µM
COc1cc(CN2CCC3(CCN(CC4CC4)CC3)C(CO)C2)ccc1F (stereo not given) | ? | – | – | – | ?
COc1ccccc1N1CCCc2ncc(C(=O)N(C)Cc3ccccc3)cc21 | 100µM | – | – | – | ?
CC(=O)c1cc(CN2CCC(n3nccc3NC(=O)Cc3ccccc3)CC2)cs1 | ? | – | – | – | –
Cc1ncccc1C(=O)N1CC(Oc2ccccc2-c2nc(-c3ccccc3)no2)C1 | ? | – | – | 40µM | ?
CCNC(=O)N[C@H]1C[C@@H](Cc2cc(CN3CCN(c4ccccc4)CC3)on2)C1(C)C | ? | ? | – | – | ?
O=C(NCCCN1CCCC1=O)c1ccc(-c2ccc(N3CCSCC3)nc2)cc1 | ? | ? | – | 40µM | ?
